PubChem BioAssay AID1851 (National Center for Advancing Translational Sciences (NCATS), 2009)
Among all 16,000 compounds or so, about 5,700 (36%) were called active. About 24% were inconclusive and are not listed. The call rests on the fitted dose curve; in most records, active means well fitted curve in the direction sought with a large enough effect; inconclusive means small, poorly fitted or top-dose-only effect, or effect the other way; inactive means no such curve, though single readings can be large or run the other way. The list shows a part of the results.
On the % scale 0 is the no-effect control and ±100 the full control effect.

These molecules were tested against Cytochrome P450 1A2 (Homo sapiens) (UniProt P05177) (assay: Cytochrome panel assay with activity outcomes). Conditions: recombinant CYP, pro-luciferin dealkylation, luminescence, p450-cyp1a2; series mostly up to 57.1 µM; activity, negative = inhibition: at the top concentration.
Sequence of Cytochrome P450 1A2 (Homo sapiens) (P05177 whole entry, looked up): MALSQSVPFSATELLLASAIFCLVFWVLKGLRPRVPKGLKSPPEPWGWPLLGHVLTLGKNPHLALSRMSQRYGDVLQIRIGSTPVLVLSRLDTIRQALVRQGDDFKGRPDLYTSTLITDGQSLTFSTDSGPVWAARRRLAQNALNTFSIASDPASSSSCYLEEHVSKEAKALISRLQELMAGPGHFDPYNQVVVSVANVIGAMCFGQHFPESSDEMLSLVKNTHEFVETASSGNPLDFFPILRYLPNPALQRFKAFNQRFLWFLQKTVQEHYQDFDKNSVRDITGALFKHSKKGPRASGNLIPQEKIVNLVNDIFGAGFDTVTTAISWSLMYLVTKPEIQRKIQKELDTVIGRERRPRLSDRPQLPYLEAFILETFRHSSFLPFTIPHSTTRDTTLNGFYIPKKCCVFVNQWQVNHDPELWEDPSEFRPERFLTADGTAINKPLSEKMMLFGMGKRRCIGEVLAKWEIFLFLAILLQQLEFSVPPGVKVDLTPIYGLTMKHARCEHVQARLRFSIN
In the case of `COc1ccccc1-c1nccc(-n2ccnc2)n1`, the AC50 is reported as 158 nM (active).
For `CC(=O)c1cccc(NC(=O)c2csc(-n3nc(C)cc3C(F)(F)F)n2)c1`, the AC50 was 3160 nM (active).
With `N=C(N)SCc1nc(-c2ccc(Cl)cc2)no1` the AC50 was 1260 nM (active).
For `CC[C@@]1([N+](=O)[O-])C[C@H]2C=C[C@@H]1C2`, the “activity, negative = inhibition” value was -12.9% [at 2.29 µM] (inactive).
`Oc1c(Br)cc(CN(Cc2cc(Br)c(O)c(Br)c2)C2CCCCC2)cc1Br` was tested, and the activity, negative = inhibition was -5.68% [at 2.29 µM] (inactive).
`COc1ccccc1-c1cncnc1NCc1cccs1` was tested, and the AC50 was 3160 nM (active).
For `C[C@]12C=CC(=O)C=C1CC[C@@H]1[C@H]3C[C@@H](O)[C@](O)(C(=O)CO)[C@@]3(C)C[C@H](O)[C@]12F`, the activity, negative = inhibition was -1.86% [at 25.6 µM] (inactive).
For `N/C(CC(=O)Nc1cc(C(F)(F)F)ccc1Cl)=N\O`, the AC50 was 1580 nM (active).
For `CC(C)NC(=O)N1CCCC2(CCN(C(=O)c3csnn3)CC2)C1`, the “activity, negative = inhibition” value was -2.35% (inactive).
In the case of `FC(F)(F)c1nc(-c2ccncc2)ncc1-c1nnnn1-c1ccccc1`, the AC50 is reported as 25100 nM (active).
For `Cc1nc(SCC(=O)Nc2ccc3c(c2)OCCO3)c2oc3ccccc3c2n1`, the AC50 was 1000 nM (active).
With `CCC(=O)Nc1ccccc1C(=O)OCC(=O)c1ccccc1` the AC50 was 5620 nM (active).
With `C=CCn1c(SCc2ccc(C(=O)Nc3ccccc3)cc2)nnc1-c1ccccc1` the AC50 was 14100 nM (active).
For `O=C(O)C/C(=C\c1ccccc1)C(=O)O`, the activity, negative = inhibition was -13% [at 11.4 µM] (inactive).
With `COC(=O)N1CCC2(CCCN(Cc3ccccc3)C2)CC1` the “activity, negative = inhibition” value was -12.4% (inactive).
With `Cc1ccc(C(=O)Nc2nc3ccccc3n3nnnc23)cc1` the AC50 was 2510 nM (active).
In the case of `CC(C)Oc1cccc(C(=O)NC(=S)N2CCN(c3ccc(C(F)(F)F)cc3[N+](=O)[O-])CC2)c1`, the “activity, negative = inhibition” value is reported as -28% (inactive).
For `COC(=O)c1cc(C#N)c(NCc2ccc(Cl)cc2Cl)nc1C`, the “activity, negative = inhibition” value was 6.7% (inactive).
In the case of `COc1ccc(-c2cc(C3CCN(c4ccc(C(C)=O)cc4[N+](=O)[O-])CC3)[nH]n2)cc1`, the AC50 is reported as 7080 nM (active).
`Cc1ccc(-n2c3c(c(=O)[nH]c2=O)C(NS(=O)(=O)c2ccc(C)cc2)(C(F)(F)F)C(=O)N3)cc1` (configuration not stated) was tested, and the “activity, negative = inhibition” value was -2.02% (inactive).
`O=C(O)c1nnsc1COCc1ccccc1` was tested, and the activity, negative = inhibition was -12.2% [at 11.4 µM] (inactive).
For `Nc1c(-c2cccs2)cnn1-c1nc(-c2ccc(Cl)cc2Cl)cs1`, the AC50 was 1260 nM (active).
For `c1ccc(Nc2ncncc2-c2ccc3c(c2)OCO3)cc1`, the AC50 was 316 nM (active).
`COc1ccc(C(=O)N2CCC3(CCCN(Cc4cc(C(F)(F)F)cc(C(F)(F)F)c4)C3)CC2)cc1` was tested, and the “activity, negative = inhibition” value was 11.6% (inactive).
In the case of `CC(C)CO/N=C1/C[C@@H](O)[C@@H](O)[C@@H]2[C@@H]3C(=O)N(C[C@@H]4CCCO4)C(=O)[C@H]3CC[C@H]12`, the activity, negative = inhibition is reported as -4.99% [at 11.4 µM] (inactive).
In the case of `Cc1cc(C)c(NC(=O)NC(=O)c2ccc(F)cc2)c(C)n1`, the “activity, negative = inhibition” value is reported as -8.66% (inactive).
In the case of `COC(=O)C1=C(C)C(c2ccc(OC)cc2)NC(=S)N1` (configuration not stated), the “activity, negative = inhibition” value is reported as -18.5% (inactive).
